PubChem BioAssay (NCATS)
Inconclusive results are not listed. Unmarked numbers belong to inactive results. Calls of active or inactive are those of the source. Calls follow the shape of the dose curve; as a rule, active = well fitted curve in the direction sought with a large enough effect; inconclusive = small, poorly fitted or top-dose-only effect, or another doubt; inactive = no such curve, though single readings can be large; an effect the other way counts as inactive or inconclusive.

Assay: qHTS for differential inhibitors of proliferation of Plasmodium falciparum line 3D7 (AID 1876);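 as to activity, negative = inhibition: parasite growth measured after three days of culture; 0% = vehicle wells and -100% = reference inhibitor wells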
Details: P. falciparum 3D7 proliferation inhibition; series mostly up to 28.7 µM; activity, negative = inhibition: at the top concentration
Potency is read from the fitted curve at half-maximal effect.

SMILES	activity, negative = inhibition [%]	Potency
NC(=O)c1cnccn1	0.157	–
N[C@@H]1CONC1=O	13.7	–
CCN(CC)CCCC(C)Nc1ccnc2cc(Cl)ccc12 (centres undefined)	–	0.112 µM (active)
NCCCC(N)(C(=O)O)C(F)F (centres undefined)	-6.74	–
O=c1[nH]cnc2[nH]ncc12	4.87	–
NS(=O)(=O)c1cc2c(cc1Cl)NC=NS2(=O)=O	-3.23	–
Nc1nc2c(ncn2COCCO)c(=O)[nH]1	-12	–
Nc1ccc(S(=O)(=O)Nc2ccnn2-c2ccccc2)cc1	0.992	–
O=C1CCC(N2C(=O)c3ccccc3C2=O)C(=O)N1 (centres undefined)	-5.02	–
OC(CN1CCC(Cc2ccc(F)cc2)CC1)c1ccc(Cl)cc1 (centres undefined)	–	1.26 µM (active)
Nc1nc2ccc(OC(F)(F)F)cc2s1	-2.24	–
CCOC(=O)N1CCC(=C2c3ccc(Cl)cc3CCc3cccnc32)CC1	–	12.6 µM (active)
CCCCNc1cc(C(=O)O)cc(S(N)(=O)=O)c1Oc1ccccc1	-4.17	–
N=c1nc(N2CCCCC2)cc(N)n1O	-4.85	–
CC(C[N+](C)(C)C)OC(N)=O (centres undefined)	-5.65	–
CN1CCN(CCCN2c3ccccc3Sc3ccc(C(F)(F)F)cc32)CC1	–	7.08 µM (active)
CC(=O)Oc1ccccc1C(=O)O	6.85	–
CNC[C@H](O)c1cccc(O)c1	-1.24	–
Cc1[nH]c(=O)c(C#N)cc1-c1ccncc1	-4.82	–

Assay: qHTS for differential inhibitors of proliferation of Plasmodium falciparum line D10 (AID 1877);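 also: parasites grown with compound for 72 h before DNA staining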;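 as to activity change, negative = inhibition: plate controls were vehicle wells for no effect and reference inhibitor wells for full effect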
Details: series mostly up to 28.7 µM; activity change, negative = inhibition: at the top concentration

SMILES	activity change, negative = inhibition [%]	Potency
NC(=O)c1cnccn1	-17.7	–
N[C@@H]1CONC1=O	-4.54	–
CCN(CC)CCCC(C)Nc1ccnc2cc(Cl)ccc12 (centres undefined)	–	0.316 µM (active)
NCCCC(N)(C(=O)O)C(F)F (centres undefined)	-2.78	–
O=c1[nH]cnc2[nH]ncc12	-3.01	–
NS(=O)(=O)c1cc2c(cc1Cl)NC=NS2(=O)=O	-21.6	–
Nc1nc2c(ncn2COCCO)c(=O)[nH]1	-6.32	–
Nc1ccc(S(=O)(=O)Nc2ccnn2-c2ccccc2)cc1	-9.81	–
O=C1CCC(N2C(=O)c3ccccc3C2=O)C(=O)N1 (centres undefined)	-17.2	–
OC(CN1CCC(Cc2ccc(F)cc2)CC1)c1ccc(Cl)cc1 (centres undefined)	–	2.51 µM (active)
Nc1nc2ccc(OC(F)(F)F)cc2s1	-8.79	–
CCOC(=O)N1CCC(=C2c3ccc(Cl)cc3CCc3cccnc32)CC1	–	10 µM (active)
CCCCNc1cc(C(=O)O)cc(S(N)(=O)=O)c1Oc1ccccc1	-1.79	–
N=c1nc(N2CCCCC2)cc(N)n1O	-8.62	–
CC(C[N+](C)(C)C)OC(N)=O (centres undefined)	-1.84	–
CN1CCN(CCCN2c3ccccc3Sc3ccc(C(F)(F)F)cc32)CC1	–	11.2 µM (active)
CC(=O)Oc1ccccc1C(=O)O	-11.1	–
CNC[C@H](O)c1cccc(O)c1	-9.04	–
Cc1[nH]c(=O)c(C#N)cc1-c1ccncc1	-17.3	–

Assay: qHTS for differential inhibitors of proliferation of Plasmodium falciparum line Dd2 (AID 1882); also: nearly all actives have a fitted effect of over 65% in size;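 as to activity change, negative = inhibition: compound exposure of 72 h on infected erythrocytes; plate controls were DMSO vehicle for no effect and 0.29 µM artemisinin for full effect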
Details: Potency: Plasmodium falciparum Dd2 proliferation inhibition; series mostly up to 28.7 µM; activity change, negative = inhibition: at the top concentration
How it was run: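 SYBR Green I DNA fluorescence read-out, ex 485/em 535 nm. Signals were normalized to 0.29 uM artemisinin and DMSO wells, then corrected using vehicle-only plates flanking each stack. Parasite growth ran 72 h in erythrocytes before lysis.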

SMILES	activity change, negative = inhibition [%]	Potency
NC(=O)c1cnccn1	3.87	–
N[C@@H]1CONC1=O	5.97	–
CCN(CC)CCCC(C)Nc1ccnc2cc(Cl)ccc12 (centres undefined)	–	10 µM (active)
NCCCC(N)(C(=O)O)C(F)F (centres undefined)	8.88	–
O=c1[nH]cnc2[nH]ncc12	-16.3	–
NS(=O)(=O)c1cc2c(cc1Cl)NC=NS2(=O)=O	0.983	–
Nc1nc2c(ncn2COCCO)c(=O)[nH]1	-1.21	–
Nc1ccc(S(=O)(=O)Nc2ccnn2-c2ccccc2)cc1	-9.98	–
O=C1CCC(N2C(=O)c3ccccc3C2=O)C(=O)N1 (centres undefined)	4.05	–
OC(CN1CCC(Cc2ccc(F)cc2)CC1)c1ccc(Cl)cc1 (centres undefined)	–	1.26 µM (active)
CCOC(=O)N1CCC(=C2c3ccc(Cl)cc3CCc3cccnc32)CC1	–	10 µM (active)
CCCCNc1cc(C(=O)O)cc(S(N)(=O)=O)c1Oc1ccccc1	1.05	–
N=c1nc(N2CCCCC2)cc(N)n1O	-0.927	–
CC(C[N+](C)(C)C)OC(N)=O (centres undefined)	10.4	–
CN1CCN(CCCN2c3ccccc3Sc3ccc(C(F)(F)F)cc32)CC1	–	12.6 µM (active)
CC(=O)Oc1ccccc1C(=O)O	-4.45	–
CNC[C@H](O)c1cccc(O)c1	-2.34	–
Cc1[nH]c(=O)c(C#N)cc1-c1ccncc1	-6.08	–

Assay: qHTS for differential inhibitors of proliferation of Plasmodium falciparum line W2 (AID 1883);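 also: parasites grown with compound for 72 h before lysis and staining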;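 as to activity change, negative = inhibition: 0% = vehicle wells and -100% = control inhibitor wells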
Details: Potency: Plasmodium falciparum W2 proliferation inhibition; series mostly up to 28.7 µM; activity change, negative = inhibition: at the top concentration

SMILES	activity change, negative = inhibition [%]	Potency
NC(=O)c1cnccn1	-7.43	–
CCN(CC)CCCC(C)Nc1ccnc2cc(Cl)ccc12 (centres undefined)	–	2.24 µM (active)
NCCCC(N)(C(=O)O)C(F)F (centres undefined)	8.93	–
O=c1[nH]cnc2[nH]ncc12	-4.61	–
Nc1ccc(S(=O)(=O)Nc2ccnn2-c2ccccc2)cc1	-6.88	–
O=C1CCC(N2C(=O)c3ccccc3C2=O)C(=O)N1 (centres undefined)	-10.9	–
OC(CN1CCC(Cc2ccc(F)cc2)CC1)c1ccc(Cl)cc1 (centres undefined)	–	0.282 µM (active)
CCOC(=O)N1CCC(=C2c3ccc(Cl)cc3CCc3cccnc32)CC1	–	5.01 µM (active)
CCCCNc1cc(C(=O)O)cc(S(N)(=O)=O)c1Oc1ccccc1	-0.295	–
N=c1nc(N2CCCCC2)cc(N)n1O	3.42	–
CN1CCN(CCCN2c3ccccc3Sc3ccc(C(F)(F)F)cc32)CC1	–	4.47 µM (active)
CC(=O)Oc1ccccc1C(=O)O	-2.85	–
CNC[C@H](O)c1cccc(O)c1	6.09	–
Cc1[nH]c(=O)c(C#N)cc1-c1ccncc1	-3.82	–

Assay: qHTS for differential inhibitors of proliferation of Plasmodium falciparum line HB3 (AID 1886);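 also: parasites grown with compound for 72 h before SYBR Green readout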;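 as to activity change, negative = inhibition: plate controls were vehicle for no effect and reference inhibitor for full effect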
Details: Potency: Plasmodium falciparum HB3 proliferation inhibition; series mostly up to 28.7 µM; activity change, negative = inhibition: at the top concentration

SMILES	activity change, negative = inhibition [%]	Potency
NC(=O)c1cnccn1	1.82	–
N[C@@H]1CONC1=O	-11.2	–
CCN(CC)CCCC(C)Nc1ccnc2cc(Cl)ccc12 (centres undefined)	–	0.282 µM (active)
NCCCC(N)(C(=O)O)C(F)F (centres undefined)	-1.76	–
O=c1[nH]cnc2[nH]ncc12	-4.57	–
NS(=O)(=O)c1cc2c(cc1Cl)NC=NS2(=O)=O	-0.958	–
Nc1nc2c(ncn2COCCO)c(=O)[nH]1	-9.73	–
Nc1ccc(S(=O)(=O)Nc2ccnn2-c2ccccc2)cc1	1.82	–
O=C1CCC(N2C(=O)c3ccccc3C2=O)C(=O)N1 (centres undefined)	7.56	–
OC(CN1CCC(Cc2ccc(F)cc2)CC1)c1ccc(Cl)cc1 (centres undefined)	–	1.41 µM (active)
Nc1nc2ccc(OC(F)(F)F)cc2s1	-14.7	–
CCOC(=O)N1CCC(=C2c3ccc(Cl)cc3CCc3cccnc32)CC1	–	10 µM (active)
CCCCNc1cc(C(=O)O)cc(S(N)(=O)=O)c1Oc1ccccc1	4.23	–
N=c1nc(N2CCCCC2)cc(N)n1O	3.67	–
CC(C[N+](C)(C)C)OC(N)=O (centres undefined)	-14.2	–
CN1CCN(CCCN2c3ccccc3Sc3ccc(C(F)(F)F)cc32)CC1	–	7.94 µM (active)
CC(=O)Oc1ccccc1C(=O)O	-6.82	–
CNC[C@H](O)c1cccc(O)c1	-1.7	–
Cc1[nH]c(=O)c(C#N)cc1-c1ccncc1	-10.8	–
